# Data from the antibiotic and cytotoxicity screens of Wong et al. (2023).
# In all, about 39,000 compounds went through this assay and about 3,300 (8.5%) were called active. What follows is part of a selection rich in actives, with near analogues and random picks from the rest.
# Tested on: HepG2
# Assay: cytotoxicity call (relative viability < 0.9)
# Conditions: 10 µM
row,Structure (SMILES),cytotoxicity call
1,C[C@@H]1CN([C@@H](C)CO)C(=O)c2cccc(NC(=O)Nc3ccc(C(F)(F)F)cc3)c2O[C@@H]1CN(C)CC1CCCCC1,inactive
2,C[C@@H]1CCCCO[C@@H](CN(C)C(=O)CCC(F)(F)F)[C@H](C)CN([C@H](C)CO)C(=O)c2cc(NC(=O)C3CCCCC3)ccc2O1,inactive
3,COCC(=O)Nc1ccc2c(c1)C(=O)N(C)[C@H]1CC[C@@H](CC(=O)NC3Cc4ccccc4C3)O[C@@H]1CO2,inactive
4,O=C(Nc1ncc(SCCN2CCCC2)s1)[C@]1(c2ccc(S(=O)(=O)C3CC3)cc2)C[C@H]1C1CCCCC1,active
5,CC(C)(C)c1cc(C(=O)NN)no1,inactive
6,COc1ccc(NC(=O)Nc2ccc3c(c2)C(=O)N([C@@H](C)CO)C[C@@H](C)[C@H](CN(C)CC2CCCCC2)OCCCC[C@@H](C)O3)cc1,inactive
7,CC(C)NC(=O)Nc1ccc2c(c1)C(=O)N(C)[C@H]1CC[C@H](CC(=O)NCc3ccc(F)cc3)O[C@@H]1CO2,inactive
8,COC(=O)C[C@H]1CC[C@H]2[C@H](COc3ccc(NS(=O)(=O)c4ccccc4Cl)cc3C(=O)N2C)O1,inactive
9,Cc1ccc(/C=N/Nc2cnnc(=O)[nH]2)o1,inactive
10,COC(=O)c1cccc(C(=O)OC)n1,inactive
11,COCC(=O)N(C)C[C@H]1Oc2cc(-c3ccc(C#N)cc3)ccc2S(=O)(=O)N([C@@H](C)CO)C[C@H]1C,inactive
12,O=C/C=C/c1ccccc1Cl,inactive
13,CNC(=O)[C@H]1O[C@@H](n2cnc3c(NCc4cccc(I)c4)ncnc32)[C@H](O)[C@@H]1O,inactive
14,C[C@@H]1CCCCO[C@H](CN(C)S(=O)(=O)c2ccc(Cl)cc2)[C@@H](C)CN([C@@H](C)CO)C(=O)c2cc(NS(=O)(=O)c3ccccc3)ccc2O1,inactive
15,C[C@H]1CN([C@@H](C)CO)C(=O)Cc2cc(NS(=O)(=O)c3ccccc3)ccc2O[C@@H]1CN(C)Cc1ccc(Cl)c(Cl)c1,active
16,CC(C)(C)[S@](=O)N1Cc2cc(C(=O)NCC(F)(F)F)nc(-c3cccc(-c4cccc(F)c4)c3)c2[C@@H]1CCO,active
17,C[C@@H]1CCCCO[C@@H](CN(C)Cc2ccccc2)[C@H](C)CN([C@@H](C)CO)C(=O)c2cc(NC(=O)Nc3ccccc3)ccc2O1,active
18,C[C@@H]1CCCCO[C@@H](CN(C)S(=O)(=O)c2cccs2)[C@@H](C)CN([C@@H](C)CO)C(=O)c2cc(NC(=O)Nc3ccc(C(F)(F)F)cc3)ccc2O1,inactive
19,Cc1ccc(S(=O)(=O)Nc2ccc3c(c2)C(=O)N([C@@H](C)CO)C[C@H](C)[C@@H](CN(C)C(=O)Nc2ccccc2)OCCCC[C@H](C)O3)cc1,active
20,C[C@@H]1CN([C@@H](C)CO)C(=O)c2cc(NC(=O)Nc3ccc(F)cc3)ccc2O[C@@H](C)CCCCO[C@H]1CN(C)CC1CCCCC1,active
21,Cc1ccc(S(=O)(=O)Nc2ccc3c(c2)C(=O)N([C@H](C)CO)C[C@@H](C)[C@H](CN(C)C(=O)Nc2ccc(C(F)(F)F)cc2)OCCCC[C@H](C)O3)cc1,inactive

row,Structure (SMILES),cytotoxicity call
1,C[C@@H]1CCCCO[C@H](CN(C)Cc2ccc3c(c2)OCO3)[C@@H](C)CN([C@H](C)CO)C(=O)c2cc(NC(=O)NC3CCCCC3)ccc2O1,inactive
2,O=C(C[C@@H]1C=C[C@H](NS(=O)(=O)c2ccccc2)[C@H](CO)O1)NCc1ccncn1,inactive
3,CC(C)NC(=O)N(C)C[C@@H]1OCCCC[C@@H](C)Oc2ccc(NC(=O)Nc3ccccc3)cc2C(=O)N([C@@H](C)CO)C[C@H]1C,inactive
4,C[C@@H]1CCCCO[C@H](CN(C)Cc2ccc3c(c2)OCO3)[C@H](C)CN([C@@H](C)CO)C(=O)c2cc(NC(=O)Nc3cccc4ccccc34)ccc2O1,active
5,C[C@@H]1CN([C@H](C)CO)C(=O)Cc2cc(NC(=O)Cn3cnnn3)ccc2O[C@@H]1CN(C)S(=O)(=O)c1cn(C)cn1,inactive
6,CCCCC1C(=O)N(c2ccccc2)N(c2ccccc2)C1=O,inactive
7,C[C@@H]1CN([C@@H](C)CO)C(=O)c2cc(NS(=O)(=O)c3cccs3)ccc2O[C@@H]1CN(C)S(=O)(=O)c1cccs1,inactive
8,Cc1ccc(S(=O)(=O)Nc2ccc3c(c2)C(=O)N([C@H](C)CO)C[C@@H](C)[C@H](CN(C)Cc2ccc4c(c2)OCO4)OCCCC[C@@H](C)O3)cc1,inactive
9,CCCSc1ccc2nc(NC(=O)OC)[nH]c2c1,active
10,COc1ccc(S(=O)(=O)Nc2ccc3c(c2)C(=O)N([C@H](C)CO)C[C@@H](C)[C@H](CN(C)S(=O)(=O)c2ccc(Cl)cc2)OCCCC[C@@H](C)O3)cc1,inactive
11,COc1ccc(NC(=O)Nc2ccc3c(c2)C(=O)N([C@@H](C)CO)C[C@H](C)[C@H](CN(C)Cc2ccc(C(=O)O)cc2)OCCCC[C@H](C)O3)cc1,inactive
12,C[C@@H]1CCCCO[C@H](CN(C)S(=O)(=O)c2ccccc2)[C@@H](C)CN([C@@H](C)CO)C(=O)c2cc(NS(C)(=O)=O)ccc2O1,inactive
13,CC(=O)O.N=C(N)NN=Cc1c(Cl)cccc1Cl,inactive
14,c1csc(Cn2cccc2)c1,inactive
15,O=C(COc1ccccc1)N1CCNC1=O,inactive
16,Cc1noc(C)c1S(=O)(=O)N(C)C[C@H]1Oc2ccc(NS(=O)(=O)c3ccc(Cl)cc3)cc2CC(=O)N([C@@H](C)CO)C[C@@H]1C,inactive
17,COc1ccc(COC[C@]23NC(=O)N[C@H](c4ccccc4O2)[C@H]3COC(=O)NCCCCCC(=O)NO)cc1,inactive
18,Cc1noc(C)c1S(=O)(=O)Nc1ccc2c(c1)C(=O)N([C@H](C)CO)C[C@H](C)[C@H](CN(C)C(=O)Nc1ccc(C(F)(F)F)cc1)OCCCC[C@H](C)O2,inactive
19,C=C(/C=C\CNS(=O)(=O)c1ccc(C)cc1)[C@H](O)[C@H]1CCCN1S(=O)(=O)c1ccccc1[N+](=O)[O-],inactive
20,Cc1noc(C)c1S(=O)(=O)Nc1cccc2c1O[C@H](CN(C)C(=O)Nc1ccc3c(c1)OCO3)[C@H](C)CN([C@H](C)CO)C2=O,inactive
